A selection: hits, their analogues and other compounds. The true share with any hit is near 19%.
HT1080NT lethal – qHTS for induction of synthetic lethality in tumor cells producing 2HG: qHTS for the HT-1080-NT fibrosarcoma cell line | 1.6% of 360,000 active | Potency, µM (titrated, usually from 46.1 µM), without a hit: top-dose activity, negative = less viability, most hits filed as cytotoxic | HT-1080-NT fibrosarcoma viability, CellTiter-Glo ATP luminescence, 48 h;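 note: NT is the 2HG producing partner of a matched IDH1 knockdown line; 0% = DMSO-treated cells and -100% = media-only wells without cells; nearly all actives have a fitted effect of over 55% in size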
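Compounds were tested in concentration-response format on HT-1080-NT cells for 48 hours at 37 degrees C. Cell viability came from CellTiter-Glo luminescence; curves were classified by r2, response magnitude and activity.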
DT40 TDP1 no CPT – qHTS for Inhibitors of human tyrosyl-DNA phosphodiesterase 1 (TDP1): qHTS in cells in absence of CPT; DT40 Tdp1-/- hTDP1 cells, no CPT, ATP luminescence, 48 h; Potency, µM (titrated, usually from 46.2 µM), for the others: at the highest dose activity change, negative = growth inhibition, hits mostly inhibitors; 15% of 420,000 active; note: nearly all actives have a fitted effect of over 55% in size
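Compound effects on proliferation are scored in DT40 Tdp1-/-;hTDP1 cells in the absence of CPT. ATP levels (CellTiter-Glo luminescence) are recorded after a ≥48 hr, 37 °C incubation.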
KB-V1 cytotox – qHTS assay for MDR1-selective chemotherapeutics: Primary screen using the drug-selected MDR subline cells KB-V1; KB-V1 MDR cells viability, CellTiter-Glo, 72 h; Potency, µM (titrated, usually from 46.1 µM), actives largely listed as cytotoxic; 3.4% of 400,000 active; note: nearly all actives have a fitted effect of over 60% in size
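qHTS viability screen in drug-selected KB-V1 MDR cells: 72 h compound treatment at 37 degrees C, ATP luminescence end point.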
TDP1 cell CPT – qHTS for Inhibitors of human tyrosyl-DNA phosphodiesterase 1 (TDP1): qHTS in cells in presence of CPT; chicken DT40 Tdp1-/-;hTDP1 cells + 20 nM CPT, ATP luminescence, 48 h; Potency, µM (highest dose often 46.2 µM), for the others: at the highest dose activity change, negative = growth inhibition, hits mostly inhibitors; 12% of 420,000 active; note: nearly all actives have a fitted effect of over 55% in size
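Chicken DT40 Tdp1-/- cells stably complemented with human TDP1 were seeded at 400 cells/well in medium containing 20 nM camptothecin, exposed to pin-transferred compounds, and grown at 37 °C for at least 48 hr. Viability was read as ATP luminescence.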
HT1080 IDH1KD tx – qHTS for induction of synthetic lethality in tumor cells producing 2HG: qHTS for the HT-1080-IDH1KD cell line | HT-1080 IDH1 knockdown viability, ATP luminescence, 48 h | 2% of 360,000 active | Potency, µM (highest dose often 46.1 µM), without a hit: at the highest dose activity, negative = toxicity, most hits filed as cytotoxic;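 note: 0% = DMSO wells and -100% = cell-free medium wells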
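Assay cells: HT-1080 with IDH1 knockdown, 750 per well, RPMI/5% FBS. Exposure: 48 h at 37 °C following 2 h pre-incubation. Read: CellTiter-Glo luminescence; fitted concentration-response, curve class assigned.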
KB-3-1 cytotox – qHTS assay for MDR1-selective chemotherapeutics: Primary screen using the parental adenocarcinoma cell KB-3-1. Potency, µM (doses to about 46.1 µM), most hits filed as cytotoxic. 1.4% of 400,000 active. KB-3-1 viability, CellTiter-Glo ATP luminescence, 72 h. AID 1347075, 2019; note: nearly all actives have a fitted effect of over 60% in size
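Cells are dispensed, compounds pinned in, plates held at 37 °C for 72 h, then CellTiter-Glo is added and luminescence read after 10 minutes. Cell line: parental KB-3-1 in phenol-red-free DMEM, 10% FBS.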
The depositor's hits bear a star; i = inactive; ? = inconclusive; · = no result shown. Calls come from the whole dose curve; as a rule, active = well fitted curve in the direction sought with a large enough effect; inconclusive = small, poorly fitted or top-dose-only effect, or another doubt; inactive = no such curve, though single readings can be large; an effect the other way counts as inactive or inconclusive. Unless noted, % is set by controls: 0 for no effect and ±100 for the full control effect; potency is the fitted concentration of half-maximal effect.

SMILES	HT1080NT lethal	DT40 TDP1 no CPT	KB-V1 cytotox	TDP1 cell CPT	HT1080 IDH1KD tx	KB-3-1 cytotox
CCn1c(=O)cc(OCC(=O)NCc2ccc(F)cc2Cl)c2ccccc21	·	23µM*	?	?	·	i
Nn1cc(Br)c(=O)[nH]c1=O	·	-21%	·	-4%	·	·
CCCC(=O)NC(c1ccc(N(C)C)cc1)c1ccc2cccnc2c1O (stereo not drawn)	?	0.92µM*	i	0.65µM*	?	?
Cc1ccccc1Cn1ccc(NC(=O)c2cc3ncc(Br)cn3n2)n1	13%	3%	i	7%	11%	i
COC(=O)c1c(NC(=O)c2nn(C)cc2Cl)sc2c1CCCC2	8%	?	5.8µM*	?	7%	i
N#Cc1ccc[n+](CC(=O)c2ccc(NC(=O)c3ccccc3)cc2)c1	5%	-22%	i	10µM*	15%	i
COc1ccccc1CNc1ncncc1-c1ccccc1CN(C)C	·	?	·	-8%	·	·
CC(C)c1ccc2oc(-c3cccc(NC(=O)c4ccc5c(c4)OCCO5)c3)nc2c1	·	16µM*	i	?	·	i
Cc1cccc(Cn2c(SCc3ccc(C(=O)NCc4ccccc4F)cc3)nc3ccncc32)c1	·	23µM*	i	?	·	i
O=C(Nc1nnc([C@@H]2C[C@H](O)[C@@H](CO)O2)s1)Nc1ccccc1Oc1ccccc1	-7%	?	i	?	-6%	i
COC(=O)c1cccc(NC(=O)c2ccc3c(c2)C(=O)N(Cc2cccnc2)C3=O)c1C	4%	-22%	i	14%	12%	i
C=C1C(=O)O[C@@H]2[C@H]1CC[C@H](C)[C@]1(O)CCC(=O)[C@@]21C	?	?	i	23µM*	?	?
COc1ccc(S(=O)(=O)N2CCc3ccccc32)cc1C(=O)Nc1ccc(C(N)=O)cc1	?	?	i	23µM*	?	?
Cc1ccc(S(=O)(=O)CCc2nnc(NC(=O)c3cnccn3)s2)cc1	-5%	-18%	i	-18%	11%	i
COC(=O)N1CCC2(CC1)CN(C(=O)Nc1ccc(OC)cc1)C2	·	-1%	·	7%	·	·
CCOC(=O)c1[nH]c(C)c(CCC(=O)N2CCN(c3cc(Cl)ccc3C)CC2)c1C	·	23µM*	i	?	·	i
Cc1cc(NC(=O)Cn2c(=O)nc(-c3ccccc3F)c3cc(Cl)ccc32)ccc1Br	·	?	i	-22%	·	i
COc1ccc(NC(=O)c2cc(C)nc3ccccc23)cc1S(=O)(=O)N1CCOCC1	0%	3%	?	0%	-9%	i
Cc1nn(Cc2ccccc2)c(C)c1/C=N/NC(=O)CNc1cccc(C(F)(F)F)c1	-23%	?	i	-73%	-29%	?
O=C(CNc1n[nH]c(=O)[nH]c1=O)N/N=C/C1CC=CCC1 (stereo not drawn)	0%	?	i	-3%	0%	i
CN1C(=O)C(O)(CC(=O)c2ccccc2O)c2cc(Br)ccc21 (stereo not drawn)	16µM*	5.8µM*	?	5.2µM*	0%	?
COC(=O)c1ccc(CSc2c(C(C)C)cnc3c2c(=O)n(C)c(=O)n3C)cc1	·	23µM*	·	?	·	·
COC(=O)N[C@H](C(=O)N[C@@H](Cc1ccccc1)[C@@H](O)CN(Cc1ccc(-c2ccccn2)cc1)NC(=O)[C@@H](NC(=O)OC)C(C)(C)C)C(C)(C)C	·	-12%	·	-17%	·	·
CNc1oc(-c2cccs2)nc1S(=O)(=O)c1ccccc1	-7%	-19%	?	4%	-2%	i
O=C(C[n+]1cccc(C(=O)Nc2ccccc2)c1)c1ccccc1	-5%	18µM*	i	?	0%	i
SMILES	HT1080NT lethal	DT40 TDP1 no CPT	KB-V1 cytotox	TDP1 cell CPT	HT1080 IDH1KD tx	KB-3-1 cytotox
CC(=O)NCCNC(=O)C1Cc2c(-c3ccc4c(c3)OCO4)ccnc2O1 (stereo not drawn)	11%	-10%	i	-9%	2%	i
Cc1cc(I)ccc1Nc1nc(NCCN2CCOCC2)nc(N2CCOCC2)n1	·	5.6µM*	i	3.2µM*	·	?
CCOC(=O)c1cn(CC#N)c2cc(F)c(F)cc2c1=O	6%	-10%	i	4%	14%	i
O=S(=O)(c1cccc(Br)c1)N1CCN(c2ccnc3cc(Cl)ccc23)CC1	-12%	21µM*	?	?	-13%	i
Cc1ccc(NC(=O)c2cc(-c3ccco3)nc3ccccc23)cc1S(=O)(=O)N1CCOCC1	-19%	29µM*	i	?	-2%	i
COc1cccc(C(=O)Nc2c(C(=O)N3CCN(c4ccc(F)cc4)CC3)oc3ccccc23)c1	·	?	?	?	·	i
COc1ccc(C(=O)Nc2nc(OCC(F)(F)F)cnc2/C=C\c2ccccc2)c(OC)c1	20%	?	i	21µM*	29%	i
CCCCN1/C(=C/c2ccc3ccccc3[n+]2CC)Sc2ccccc21	?	0.23µM*	i	0.26µM*	15µM*	i
COc1ccc(-c2cc(C(F)(F)F)n3nc(C(=O)Nc4cccc(Cl)c4C)cc3n2)cc1	·	-17%	i	-17%	·	?
CC1=NC(=O)C(N=Nc2ccccc2)N1c1ccccc1 (stereo not drawn)	-4%	-14%	i	-6%	-3%	i
CCCCCOc1ccc(Cn2c(=O)oc3ccc(C)cc32)cc1OC	·	21µM*	?	26µM*	·	i
Cn1c(/C=N/NC(=O)c2ccccc2)nc2ccccc21	10µM*	26µM*	?	?	?	i
Cc1ccc(CCNC(=O)c2cn(C)c3ccc(S(=O)(=O)N(C)C4CCCCC4)cc3c2=O)cc1	·	-4%	i	4%	·	i

Source: PubChem BioAssay
